From the supplement of paper PMC3334620
Whole data set: some 33,000 sequences, median “E-score (-0.5 to 0.5)” near -0.012, cut for the highest 2% near 0.29. Shown is part of a subset that was picked to be rich in the highest values.

These sequences were tested against T1, Ybr033w (UniProt P38073) (assay: PBM E-score (8-mer binding enrichment) (E-score (-0.5 to 0.5)); higher = stronger / more preferred TF binding). Conditions: protein concentration: 200 nM; construct: GST-full length.
T1 sequence: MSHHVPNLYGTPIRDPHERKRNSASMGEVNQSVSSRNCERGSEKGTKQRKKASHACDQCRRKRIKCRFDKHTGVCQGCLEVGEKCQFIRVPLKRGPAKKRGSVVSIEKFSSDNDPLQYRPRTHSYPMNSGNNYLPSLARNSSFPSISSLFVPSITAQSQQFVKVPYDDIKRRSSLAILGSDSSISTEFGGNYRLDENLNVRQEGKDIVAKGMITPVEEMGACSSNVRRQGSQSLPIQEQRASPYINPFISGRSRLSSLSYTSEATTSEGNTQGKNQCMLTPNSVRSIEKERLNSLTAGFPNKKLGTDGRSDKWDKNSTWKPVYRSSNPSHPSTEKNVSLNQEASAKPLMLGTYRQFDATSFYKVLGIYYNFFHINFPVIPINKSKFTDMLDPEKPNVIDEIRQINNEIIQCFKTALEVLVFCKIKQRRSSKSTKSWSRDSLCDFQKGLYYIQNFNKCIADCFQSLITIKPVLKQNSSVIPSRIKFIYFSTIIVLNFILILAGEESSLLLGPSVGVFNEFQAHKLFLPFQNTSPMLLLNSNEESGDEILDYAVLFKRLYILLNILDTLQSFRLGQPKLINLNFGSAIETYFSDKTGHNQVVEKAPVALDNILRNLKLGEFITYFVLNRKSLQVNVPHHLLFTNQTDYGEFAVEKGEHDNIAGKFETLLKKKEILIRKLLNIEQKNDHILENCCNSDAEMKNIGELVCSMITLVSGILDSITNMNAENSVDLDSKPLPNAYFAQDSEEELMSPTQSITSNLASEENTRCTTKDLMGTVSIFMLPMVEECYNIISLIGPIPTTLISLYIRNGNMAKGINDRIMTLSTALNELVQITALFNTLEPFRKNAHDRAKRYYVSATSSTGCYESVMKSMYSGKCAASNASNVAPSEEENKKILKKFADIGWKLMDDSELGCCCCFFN
Experimental: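 Universal 'all 10-mer' protein binding microarrays (Agilent AMADID 015681) probed with GST-tagged S. cerevisiae TFs (full-length or DBD) made by in vitro transcription/translation (PURExpress), about 100-200 nM. Bound TF was detected with fluorescent anti-GST. Each ungapped 8-mer (which stands for itself and its reverse complement) is scored by the PBM enrichment score (E-score), a modified Wilcoxon-Mann-Whitney statistic from -0.5 to +0.5, computed with the Universal PBM Analysis Suite. Scale: above 0.35 generally sequence-specific binding.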

Row | Sequence | PBM E-score
1 | AAATTTTA | 0.171
2 | GTAATAGA | 0.17
3 | GTTTTATA | 0.0686
4 | GTCGCATA | 0.214
5 | AATTAATT | 0.214
6 | GTTTATTA | 0.276
7 | CGAATAGA | -0.0851
8 | ACGCCCCT | -0.389
9 | AACCATTC | 0.166
10 | AACTAAAG | 0.231
11 | CAGTCACG | -0.248
12 | ATTATGTA | 0.312
13 | GTTCCTAA | 0.125
14 | AATTGTTA | 0.314
15 | AGGATTAT | 0.306
16 | ATTCAGAC | 0.0909
17 | AGGATAAA | 0.427
18 | GTGATTTA | 0.295
19 | AACTTAAT | 0.314
20 | GGGAACAA | 0.381
21 | ATCGTTCC | -0.196
22 | AAATAACA | 0.11
23 | AGTTCTAC | 0.0539
24 | GATCTTGC | 0.0857
25 | ATATTTAA | 0.372

Row | Sequence | PBM E-score
26 | ATTAACTG | 0.333
27 | AAATCGCT | -0.173
28 | TAATAATA | 0.33
29 | AAATTTCC | 0.258
30 | AACATAAC | 0.281
31 | AATCCAGC | 0.0372
32 | AAAGCTTC | -0.0172
33 | AATTTACA | 0.134
34 | AAAAGACA | 0.292
35 | ACTGCTAC | 0.0898
36 | GTGCGGTA | -0.0389
37 | CAGGAACG | -0.0646
38 | AGAACAAC | 0.0473
39 | TAGACGCA | -0.0494
40 | GAAAATCC | 0.308
41 | AGATCGAG | 0.0958
42 | AGGAAAAT | 0.379
43 | AAGTTGAA | 0.0758
44 | CTCTGCGC | -0.118
45 | AACCTGGT | 0.0823
46 | GAAATATC | 0.231
47 | CATTGAAG | -0.0671
48 | CCCTTTCA | -0.19
49 | AGTAGACT | -0.0063
50 | CATTGTTC | 0.31

Row | Sequence | PBM E-score
51 | CGTGGAAA | 0.182
52 | AACCTTGT | -0.194
53 | TAGATAAA | 0.341
54 | ATGTATTA | 0.293
55 | CAATAATC | 0.171
56 | CAAATAAA | 0.2
57 | AATTTATA | 0.257
58 | AATCCGCA | 0.119
59 | ATAATATC | 0.28
60 | AAGTGAAT | 0.239
61 | ACGCGCGC | -0.0247
62 | CCGCGAGC | -0.194
63 | CCGAAATC | 0.0136
64 | CTTGAAAA | 0.207
65 | GAAACTTA | 0.332
66 | AAGATATC | 0.117
67 | AATTACAA | 0.107
68 | AATCTGGG | 0.00147
69 | ATTGAAAG | 0.111
70 | CGAGACCC | -0.167
71 | CGGGAAAC | 0.0713
72 | GGGTGAAA | 0.0993
73 | CTATATAG | 0.0604
74 | GATATATC | 0.226
75 | GAGACACC | -0.216

Row | Sequence | PBM E-score
76 | AAGATAAC | 0.0702
77 | AGGTGGAC | -0.104
78 | CATATACA | 0.324
79 | CCAGGTAG | -0.0963
80 | AGCACTCC | -0.0492
81 | AATGCATA | 0.126
82 | AGTTGGAT | 0.288
83 | GAAAATGA | 0.085
84 | ACCTCAGG | -0.12
85 | AAGAATAT | 0.149
86 | CCACTTGC | -0.0925
87 | CTTAAACA | 0.104
88 | AGATAAAA | 0.286
89 | GAAAACAA | 0.115
90 | AACTCTCT | 0.0664
91 | GTTAATGA | 0.12
92 | AGGAACAC | 0.193
93 | CACCTTAC | -0.00385
94 | AAAACTTA | 0.362
95 | CAGCTACA | 0.0259
96 | GGGATTGA | -0.148
97 | GAAGCTGA | 0.135
98 | TGCATTAA | 0.256
99 | AAACTGGA | 0.0838
100 | CGAATTAC | 0.135

Row | Sequence | PBM E-score
101 | TTTTAAAA | 0.073
102 | AATAATTG | 0.256
103 | CTTCAGAA | -0.028
104 | TCATAACA | 0.23
105 | TGGGATAA | 0.123
106 | AACTAATT | 0.293
107 | GATAGGAC | -0.188
108 | CATTAAAC | 0.13
109 | AGTTATTC | 0.345
110 | ATAAAATG | 0.219
111 | TATAGGAA | 0.232
112 | AGTGGACA | 0.0894
113 | GGGTATGA | 0.0197
114 | TAATAACA | 0.226
115 | AGATAATA | 0.219
116 | ATAATCTA | 0.294
117 | CGAAGAAA | 0.156
118 | CACCGCTA | -0.0953
119 | AAGTAATT | 0.331
120 | ATTTTCTG | 0.0635
121 | GAAATAAC | 0.159
122 | AGATTAAC | 0.199
123 | AAGTTATT | 0.3
124 | TACAATCA | 0.171
125 | GAAATCTA | 0.116

Row | Sequence | PBM E-score
126 | GGGAATAA | 0.355
127 | ATTGTTTC | 0.199
128 | AGCCTCCC | -0.254
129 | CTTTTTCC | 0.361
130 | TTCTAGAA | 0.102
131 | ATATTTGC | 0.222
132 | CAACGATA | 0.187
133 | GCTATATA | 0.194
134 | CCGCGCAC | -0.0688
135 | CAGACGAG | -0.108
136 | AAAAAAGC | 0.171
137 | ACTATATA | 0.309
138 | CACTTGGG | -0.0516
139 | GTGTGTGA | 0.0756
140 | AGCACAAG | -0.0143
141 | ATATTGTC | 0.215
142 | CAAACTGA | 0.14
143 | TCCCCTAA | -0.208
144 | CATGGAAG | 0.204
145 | AGCAAAAC | 0.0585
146 | CTGCAAAC | 0.0506
147 | CGTAGATA | 0.0341
148 | TAATCCGA | 0.326
149 | AATATATG | 0.204
150 | AGAGTGTG | -0.0636

Row | Sequence | PBM E-score
151 | CCCCTATC | -0.337
152 | ATTATTAG | 0.152
153 | TAAAGGTA | 0.0512
154 | AATTCCGT | 0.312
155 | GAAAAATC | 0.381
156 | GCACTTCA | 0.0397
157 | ATATTTTC | 0.342
158 | TCTTGAAA | 0.319
159 | CAAAATTG | 0.0527
160 | AGAAATCC | 0.0392
161 | CAATAACA | 0.066
162 | CTGGAATA | 0.355
163 | CTGGAAAC | -0.0702
164 | AGCAGTGG | 0.0536
165 | AGTCCAGC | -0.114
166 | AATGTTCA | 0.0556
167 | AATTAACA | 0.295
168 | GTCTGACA | 0.00461
169 | TGATAAAA | 0.299
170 | ACACCGTC | -0.0477
171 | AGGAGACT | -0.0682
172 | TGGAATAA | 0.417
173 | GGCCTAAC | -0.013
174 | GAATAGTA | 0.183
